From PubChem BioAssay (NCATS)
Records with an inconclusive call do not appear. Activity calls are given as the source filed them. Unless noted, calls follow the shape of the dose curve; as a rule, active = well fitted curve in either direction with a large enough effect (not every such curve was filed as active); inconclusive = small, poorly fitted or top-dose-only effect, or another doubt; inactive = flat fitted curve, though single readings scatter.

Tests used:
[1] = biological target: Lysosomal acid glucosylceramidase (Homo sapiens) (UniProt P04062); assay: Glucocerebrosidase-p2 (AID 348; in the data active = potency below about 10 µM; also: potency is read from the fitted curve at half-maximal effect); details: purified GBA, blue fluorogenic substrate, 40 min
Procedure, shortened: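 Compounds titrated from 0.6 nM upwards against 0.2 nM enzyme in pH 5.9 citric acid/KH2PO4, taurocholate, tween-20; blue fluorogenic substrate 80 uM, 40 min room temperature, stopped and read Ex 365/Em 440 for AC50.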

[2] = AP1 Signaling Pathway (AID 357); details: ME-180 AP-1-bla reporter, EGF-induced, beta-lactamase ratio, 5 h; at 7.69 µM (top of the series) unless noted; also: % is scaled to controls: 0 for no effect and ±100 for the full control effect
Procedure, shortened: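 ME-180 cells with beta-lactamase reporter under AP-1 response element, stimulated with EC50 EGF; compounds tested in titration series, 5 h at 37 °C. CCF4 substrate added 2.5 h at room temperature; 460/530 nm emission ratio gave %activity and AC50.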

[3] = biological target: Cytochrome P450 1A2 (Homo sapiens) (UniProt P05177); assay: p450-cyp1a2 (AID 410; calls by dose curve; also: potency is read from the fitted curve at half-maximal effect;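 as to activity change, negative = inhibition: -100% = full effect of reference inhibitor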); details: recombinant CYP1A2, luciferin-ME demethylation, luminescence; series mostly up to 11.4 µM
Procedure, shortened: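 Human CYP1A2 (20nM) demethylated Luciferin-ME at its Km (100uM) in 100mM KPO4. After 10 min compound preincubation, NADPH regeneration ran the reaction 60 min at room temperature. Luciferin was read by luminescence, normalized to 57 uM furafylline.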

[4] = NFAT Signaling Pathway (AID 444); details: Jurkat NFAT-bla M1, carbachol, beta-lactamase ratio, 5 h; at 7.69 µM (top of the series) unless noted;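 also: carbachol stimulus at about its EC50 of 1 µM final; % is scaled to controls: 0 for no effect and ±100 for the full control effect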
Procedure, shortened: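 Jurkat cells carrying an NFAT-driven β-lactamase reporter and co-transfected muscarinic M1 receptor were treated with compound plus carbachol (1 uM final, an EC50 level) for 5 h at 37 °C. CCF4 loading followed for 1 h at RT; 460/530 nm ratio gave %activity.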

[5] = Stat Signaling Pathway (AID 446); details: ME-180 SIE beta-lactamase reporter, IL-6 stimulated, 5 h; at 7.69 µM (top of the series) unless noted;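 also: ME-180 cervical cancer cells given 40 pM IL-6 alongside compound; SIE-controlled beta-lactamase reporter measured as 460/530 nm FRET emission ratio; % is scaled to controls: 0 for no effect and ±100 for the full control effect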
Procedure, shortened: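 IL-6/STAT signaling read in ME-180 cells via an SIE beta-lactamase reporter. Stimulus was 40 pM IL-6 (its AC50) for 5 hrs, so both activation and inhibition register.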

[6] = biological target: Glucocorticoid receptor (Homo sapiens) (UniProt P04150); assay: GR-EFC Redistribution (AID 451; calls by dose curve; also: potency is read from the fitted curve at half-maximal effect); details: CHO-K1 GR-EFC translocation, beta-gal luminescence, 2 h
Procedure, shortened: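 CHO-K1 cells stably expressing nuclear-localized β-gal enzyme acceptor and GR fused C-terminally to the enzyme donor fragment; ligand-driven nuclear translocation restores β-gal by complementation. Compounds titrated up to 46 uM final, 2 h at 37 °C; luminescence read.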

[7] = biological target: 3',5'-cyclic-AMP phosphodiesterase 4B (Homo sapiens) (UniProt Q07343); assay: qHTS Assay for Inhibitors of PDE-IV (AID 607; active = well fitted activation curve with a large enough effect in the main read-out, with a control signal flat, not every such curve was filed as active; also: % of control where 0% means no effect); details: HEK293 ACTOne CNG channel cells, membrane potential fluorescence; series mostly up to 22.9 µM
Procedure, shortened: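 Live HEK293 cells with a modified cyclic nucleotide-gated (CNG) channel report intracellular cAMP via membrane-potential dye fluorescence (ex 535/em 590 nm). Endogenous PDE-IV was targeted. Compounds were tested at up to 22.9 uM final; RO 20-1724 100 uM served as control.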

[8] = biological target: Cytochrome P450 2D6 (Homo sapiens) (UniProt P10635); assay: qHTS Assay for Inhibitors and Substrates of Cytochrome P450 2D6 (AID 891; active = well fitted inhibition curve with a large enough effect; also: potency is read from the fitted curve at half-maximal effect; nearly all actives have a fitted effect of over 60% in size); details: recombinant CYP2D6, luciferin-ME EGE luminescence; series mostly up to 11.4 µM
Procedure, shortened: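 Human CYP2D6 (5 nM) with 30 uM Luciferin-ME EGE (at Km) in 100 mM KPO4, compound preincubated 10 min, then NADPH regeneration system for 60 min at room temperature. Luciferin read by luminescence; normalized to 1.43 uM quinidine.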

[9] = biological target: Mitogen-activated protein kinase 10 (Mus musculus) (UniProt Q61831); assay: JNK3 AlphaScreen Assay (AID 530); details: JNK3 lysate, c-Jun phosphorylation; series mostly up to 11.4 µM;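 also: kinase came from lysate of stimulated human HepG2 cells; signal reports phosphorylation of biotinylated GST-cJun 1-79 at Ser73 with 10 µM ATP; % is scaled to controls: 0 for no effect and ±100 for the full control effect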
Procedure, shortened: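 JNK3 came from HepG2 lysates pre-activated with IL-1beta and TNF-alpha and phosphorylated biotinylated GST-cJun (1-79) at 10 uM ATP, pH 7.6, room temperature. Compounds were titrated. AlphaScreen signal used anti-phospho-cJun (Ser73) antibody.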

[10] = biological target: Glucocorticoid receptor (Homo sapiens) (UniProt P04150); assay: GR-GFP Redistribution (AID 450;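 active = compounds whose dose series gives a full or clear partial fitted curve of increased nuclear translocation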; also: potency is read from the fitted curve at half-maximal effect); details: U2OS GR-GFP nuclear translocation, laser cytometry, 2 h
[11] = biological target: Cytochrome P450 2C9 (Homo sapiens) (UniProt P11712); assay: qHTS Assay for Inhibitors and Substrates of Cytochrome P450 2C9 (AID 883; active = well fitted inhibition curve with a large enough effect; also: % is scaled to controls: 0 for no effect and ±100 for the full control effect; nearly all actives have a fitted effect of over 60% in size); details: recombinant CYP2C9, luciferin-H luminescence, 60 min; series mostly up to 11.4 µM
Procedure, shortened: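 Human CYP2C9 (10nM) hydroxylated Luciferin-H (100uM, at its KM) to luciferin in 25mM KPO4. Compound was preincubated 10 min at 37C, then NADPH regeneration started a 60 min reaction at 37C. Luminescence was read after detection reagent, normalized to 57uM sulphaphenazole.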

[12] = biological target: Cytochrome P450 2C19 (Homo sapiens) (UniProt P33261); assay: qHTS Assay for Inhibitors and Substrates of Cytochrome P450 2C19 (AID 899; active = well fitted inhibition curve with a large enough effect; also: potency is read from the fitted curve at half-maximal effect; nearly all actives have a fitted effect of over 60% in size); details: recombinant CYP2C19, luciferin-H EGE luminescence; series mostly up to 11.4 µM
Procedure, shortened: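 Human CYP2C19 (5nM) with Luciferin-H EGE at 10uM (its KM) in 50mM KPO4 was preincubated with compound for 10 min at 37C. NADPH regeneration started a 60 min 37C reaction. Luciferin was read by luminescence, normalized to 57uM ketoconazole.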

[13] = qHTS Assay for Identification of Small Molecule Agonists for Hypoxia Response Element Signaling Pathway (AID 914; active = well fitted activation curve with a large enough effect in the signal ratio, with a control signal flat, not every such curve was filed as active; the % refers to the signal ratio; also: % of control where 0% means no effect); details: ME-180 (cervical carcinoma) HRE-bla reporter, beta-lactamase ratio, CoCl2, 17 h; activation: stronger effect = higher value
Procedure, shortened: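 Cells were plated overnight, pin-dosed with compound in a titration series, co-stimulated with EC50 CoCl2 and incubated 17 hours at 37 degrees Celsius. CCF4 substrate was then loaded, and AC50 values came from the 460nm/530nm ratio.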

Chain of 3',5'-cyclic-AMP phosphodiesterase 4B (Homo sapiens) (Q07343 whole entry, looked up): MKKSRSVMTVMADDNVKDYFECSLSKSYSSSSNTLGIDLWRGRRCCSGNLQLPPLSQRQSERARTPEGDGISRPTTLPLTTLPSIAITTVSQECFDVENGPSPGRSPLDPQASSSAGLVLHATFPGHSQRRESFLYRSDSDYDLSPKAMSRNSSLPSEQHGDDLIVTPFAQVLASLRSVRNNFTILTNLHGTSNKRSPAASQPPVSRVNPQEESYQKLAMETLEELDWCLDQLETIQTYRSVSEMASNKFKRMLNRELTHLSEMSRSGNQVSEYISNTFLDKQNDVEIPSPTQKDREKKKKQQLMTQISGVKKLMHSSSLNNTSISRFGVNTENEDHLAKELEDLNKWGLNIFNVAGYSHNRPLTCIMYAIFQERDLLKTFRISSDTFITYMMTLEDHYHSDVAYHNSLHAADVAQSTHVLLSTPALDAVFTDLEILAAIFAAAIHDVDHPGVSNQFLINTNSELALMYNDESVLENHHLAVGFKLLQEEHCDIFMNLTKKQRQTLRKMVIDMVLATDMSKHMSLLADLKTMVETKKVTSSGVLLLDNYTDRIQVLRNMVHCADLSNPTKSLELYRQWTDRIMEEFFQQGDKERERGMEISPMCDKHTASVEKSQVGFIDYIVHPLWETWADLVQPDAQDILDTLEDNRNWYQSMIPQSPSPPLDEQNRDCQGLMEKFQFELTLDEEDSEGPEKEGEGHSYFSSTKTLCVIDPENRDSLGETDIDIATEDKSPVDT
Chain of Cytochrome P450 1A2 (Homo sapiens) (P05177 whole entry, looked up): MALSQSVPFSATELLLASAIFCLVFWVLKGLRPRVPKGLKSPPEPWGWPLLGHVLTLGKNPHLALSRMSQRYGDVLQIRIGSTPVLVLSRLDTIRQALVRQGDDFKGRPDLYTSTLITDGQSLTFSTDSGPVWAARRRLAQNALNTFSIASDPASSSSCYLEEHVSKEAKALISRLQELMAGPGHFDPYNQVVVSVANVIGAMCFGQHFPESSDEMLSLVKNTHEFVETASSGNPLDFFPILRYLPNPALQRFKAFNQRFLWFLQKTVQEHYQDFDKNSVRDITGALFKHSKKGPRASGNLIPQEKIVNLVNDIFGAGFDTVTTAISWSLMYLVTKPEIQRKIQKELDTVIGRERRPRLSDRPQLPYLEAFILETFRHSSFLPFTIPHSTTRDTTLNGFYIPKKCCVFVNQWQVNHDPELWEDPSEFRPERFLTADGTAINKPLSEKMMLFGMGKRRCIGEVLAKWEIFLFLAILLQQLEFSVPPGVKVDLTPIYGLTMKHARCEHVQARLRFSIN
Chain of Cytochrome P450 2D6 (Homo sapiens) (P10635 whole entry, looked up): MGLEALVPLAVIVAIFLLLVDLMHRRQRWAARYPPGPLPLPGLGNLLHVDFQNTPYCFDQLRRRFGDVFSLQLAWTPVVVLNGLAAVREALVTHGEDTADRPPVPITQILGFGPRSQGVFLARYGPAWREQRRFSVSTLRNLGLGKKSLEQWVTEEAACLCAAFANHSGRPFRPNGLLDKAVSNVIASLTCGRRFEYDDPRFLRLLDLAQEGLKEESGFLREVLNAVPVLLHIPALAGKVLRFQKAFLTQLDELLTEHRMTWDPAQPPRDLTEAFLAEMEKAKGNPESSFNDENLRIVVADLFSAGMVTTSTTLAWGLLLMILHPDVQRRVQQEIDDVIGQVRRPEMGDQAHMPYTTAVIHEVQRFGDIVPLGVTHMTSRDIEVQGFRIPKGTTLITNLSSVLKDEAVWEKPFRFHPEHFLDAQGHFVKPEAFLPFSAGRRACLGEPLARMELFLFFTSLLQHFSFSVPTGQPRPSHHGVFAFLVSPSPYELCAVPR
Chain of Glucocorticoid receptor (Homo sapiens) (P04150 whole entry, looked up, the tested form may be a part): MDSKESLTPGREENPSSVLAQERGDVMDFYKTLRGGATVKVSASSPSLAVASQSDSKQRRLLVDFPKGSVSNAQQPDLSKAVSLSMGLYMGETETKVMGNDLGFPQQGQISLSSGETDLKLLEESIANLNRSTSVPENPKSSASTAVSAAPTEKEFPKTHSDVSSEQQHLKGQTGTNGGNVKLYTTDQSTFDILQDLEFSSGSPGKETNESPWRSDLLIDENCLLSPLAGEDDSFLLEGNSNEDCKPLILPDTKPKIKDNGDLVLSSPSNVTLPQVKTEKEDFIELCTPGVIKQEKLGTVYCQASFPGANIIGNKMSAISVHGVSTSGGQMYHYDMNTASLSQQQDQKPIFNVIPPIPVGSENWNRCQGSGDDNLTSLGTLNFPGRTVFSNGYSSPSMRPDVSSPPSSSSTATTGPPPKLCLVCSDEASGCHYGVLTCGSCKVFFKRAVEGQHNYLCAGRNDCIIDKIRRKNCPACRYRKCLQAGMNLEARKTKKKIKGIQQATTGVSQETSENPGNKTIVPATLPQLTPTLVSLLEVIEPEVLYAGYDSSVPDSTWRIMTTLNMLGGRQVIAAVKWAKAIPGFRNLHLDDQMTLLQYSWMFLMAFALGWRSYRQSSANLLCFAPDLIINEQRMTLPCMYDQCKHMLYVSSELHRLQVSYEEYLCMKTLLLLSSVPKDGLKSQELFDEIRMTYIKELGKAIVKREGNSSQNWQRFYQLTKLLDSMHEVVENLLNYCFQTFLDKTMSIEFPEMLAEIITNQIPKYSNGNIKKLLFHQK
Chain of Lysosomal acid glucosylceramidase (Homo sapiens) (P04062 whole entry, looked up): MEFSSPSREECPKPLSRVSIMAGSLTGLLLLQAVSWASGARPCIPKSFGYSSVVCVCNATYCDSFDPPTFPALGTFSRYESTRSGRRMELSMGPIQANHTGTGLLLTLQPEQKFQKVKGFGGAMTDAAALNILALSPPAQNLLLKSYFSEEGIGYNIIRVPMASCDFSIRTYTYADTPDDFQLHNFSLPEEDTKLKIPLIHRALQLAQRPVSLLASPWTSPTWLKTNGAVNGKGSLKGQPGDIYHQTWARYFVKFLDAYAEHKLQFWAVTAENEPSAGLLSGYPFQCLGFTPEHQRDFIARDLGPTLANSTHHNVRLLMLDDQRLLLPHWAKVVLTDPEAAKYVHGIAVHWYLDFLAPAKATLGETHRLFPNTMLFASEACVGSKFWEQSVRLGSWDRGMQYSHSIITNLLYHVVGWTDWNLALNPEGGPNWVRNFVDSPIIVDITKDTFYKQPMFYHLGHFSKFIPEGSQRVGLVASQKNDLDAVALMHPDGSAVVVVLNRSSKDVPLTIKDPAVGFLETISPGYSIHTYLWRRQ
Chain of Cytochrome P450 2C9 (Homo sapiens) (P11712 whole entry, looked up): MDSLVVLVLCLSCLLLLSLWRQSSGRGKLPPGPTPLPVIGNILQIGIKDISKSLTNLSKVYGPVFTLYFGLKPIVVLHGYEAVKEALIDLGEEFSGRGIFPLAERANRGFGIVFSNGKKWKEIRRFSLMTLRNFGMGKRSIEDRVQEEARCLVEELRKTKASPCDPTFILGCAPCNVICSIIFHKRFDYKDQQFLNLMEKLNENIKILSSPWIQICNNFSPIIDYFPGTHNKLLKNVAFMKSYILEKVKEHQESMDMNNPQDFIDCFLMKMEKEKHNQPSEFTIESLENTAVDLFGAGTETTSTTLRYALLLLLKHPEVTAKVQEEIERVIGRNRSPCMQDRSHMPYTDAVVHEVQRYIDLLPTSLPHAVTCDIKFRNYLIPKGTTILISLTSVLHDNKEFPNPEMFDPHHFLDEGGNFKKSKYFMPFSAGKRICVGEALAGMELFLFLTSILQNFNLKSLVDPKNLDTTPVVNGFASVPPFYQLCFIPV
Chain of Cytochrome P450 2C19 (Homo sapiens) (P33261 whole entry, looked up): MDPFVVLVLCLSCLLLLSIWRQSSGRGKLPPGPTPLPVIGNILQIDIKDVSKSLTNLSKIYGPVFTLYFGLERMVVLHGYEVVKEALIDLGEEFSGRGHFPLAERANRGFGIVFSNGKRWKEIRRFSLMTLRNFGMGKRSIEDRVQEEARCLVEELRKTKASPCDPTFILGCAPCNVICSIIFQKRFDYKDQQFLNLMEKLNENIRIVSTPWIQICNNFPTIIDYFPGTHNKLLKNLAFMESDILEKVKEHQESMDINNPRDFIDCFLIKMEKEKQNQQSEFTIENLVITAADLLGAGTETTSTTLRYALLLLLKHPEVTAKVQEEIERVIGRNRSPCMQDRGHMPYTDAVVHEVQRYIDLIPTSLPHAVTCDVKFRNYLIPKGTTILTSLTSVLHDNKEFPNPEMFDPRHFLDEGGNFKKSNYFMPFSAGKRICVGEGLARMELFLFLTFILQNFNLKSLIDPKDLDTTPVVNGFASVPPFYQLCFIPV

CC1=NCC[N@@+]1(CCc1ccccc1)Cc1ccccc1
inactive: Potency [1] > 11.4 µM | activity change, negative = inhibition [2] -5.92% | Potency [3] | activity change, negative = inhibition [4] -20.4% | activity, negative = inhibition [5] 11.6% | Potency [6] > 9.22 µM | Potency [7]
active: Potency [8] 0.0501 µM

c1ccc([C@H](CCN2CCCC2)c2ccccn2)cc1
inactive: Potency [1] > 11.4 µM | activity change, negative = inhibition [2] -0.626% | Potency [3] | activity change, negative = inhibition [4] -26.3% | activity, negative = inhibition [5] 0.606% | Potency [6] > 9.22 µM | Potency [9] | Potency [7]

O=C(O)c1ccc(C(=O)c2ccccc2)c(C(=O)O)c1
inactive: Potency [1] > 11.4 µM | activity change, negative = inhibition [2] 21.3% | activity change, negative = inhibition [3] 3.1% [at 2.29 µM] | activity change, negative = inhibition [4] 2.06% | activity, negative = inhibition [5] 5.54% | Potency [6] > 9.22 µM | Potency [9] | Potency [7]

N[C@@H](Cc1ccnnc1)C(=O)O
inactive: Potency [1] > 11.4 µM | activity change, negative = inhibition [2] -10.1% | activity change, negative = inhibition [3] -10.6% [at 2.29 µM] | activity change, negative = inhibition [4] 13.5% | activity, negative = inhibition [5] -4.41% | Potency [10] > 46 µM | Potency [9]

NC(N)=N[C@@H]1C(O)[C@H](N=C(N)N)[C@@H](O)C(O)[C@H]1O (stereo partly drawn)
inactive: Potency [1] > 11.4 µM | activity change, negative = inhibition [2] -5.59% | activity change, negative = inhibition [3] -4.9% [at 2.29 µM] | activity change, negative = inhibition [4] 13.4% | activity, negative = inhibition [5] -0.855% | Potency [10] > 46 µM | Potency [9] | Potency [7]

Clc1ccc(CN2CCCN(Cc3ccc(Cl)cc3)C2c2cc3ccccc3c3ccccc23)cc1
inactive: Potency [1] > 11.4 µM | activity change, negative = inhibition [2] 6.24% | activity change, negative = inhibition [4] -10.5% | activity, negative = inhibition [5] 2.22% | Potency [10] > 46 µM | Potency [9] | Potency [11]
active: Potency [3] 0.794 µM | Potency [8] 0.199 µM | Potency [12] 0.794 µM

CN(C)CCCN1c2ccccc2Sc2cnccc21
active: Potency [8] 1.58 µM

O=c1c2ccccc2sc2c(CO)ccc(NCCN3CCCCC3)c12
active: Potency [8] 1.26 µM

Cc1cccc(C)c1NC(=O)Nc1ccc(S(N)(=O)=O)cc1
inactive: activation [13] 13.8%

O=C(Nc1cccc2cccnc12)[C@@H]1[C@@H](C(=O)O)[C@H]2CC[C@@H]1O2
inactive: Potency [1] > 11.4 µM | activity change, negative = inhibition [2] 6.33% | Potency [3] | activity, negative = inhibition [5] -11% | Potency [10] > 46 µM | Potency [6] > 9.22 µM | Potency [9] | Potency [7]

O=C1[C@@H]2[C@@H](C(=O)N1c1ccc(OCc3ccccc3)cc1)[C@@H]1c3ccccc3[C@@H]2[n+]2ccccc21
inactive: Potency [1] > 11.4 µM | activity change, negative = inhibition [2] -1.52% | Potency [3] | activity, negative = inhibition [5] 4.93% | Potency [10] > 46 µM | Potency [6] > 9.22 µM | Potency [9] | Potency [7]
